# Rows were chosen to be rich in hits. Some 1.6% of all compounds tested hit in one or more screens of this group.
# KCNQ2 enhance: KCNQ2 (rat) channel potentiation; O88943; CHO-K1 KCNQ2, FluxOR thallium flux fluorescence; stronger effect = higher value; B-score at 10 µM; 310,000 compounds, 0.54% hits;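 active means fluorescence ratio B-score at least 3 SD of library B-scores, with initial fluorescence B-score within 3 of them, cut at about 5.3 in these data; same plate scores as AID 2156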;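 further: B-score of peak minus minimum over baseline fluorescence ratio after K+ and Tl+ stimulus; positive B-score means potentiation of KCNQ2 with more thallium influx and brighter signal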
# KCNQ2 block: inhibitors of rat KCNQ2 potassium channel; O88943; CHO-K1 KCNQ2, FluxOR thallium flux, 20 min; stronger effect = lower value; B-score at 10 µM; 310,000 compounds, 1.1% hits;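 active means fluorescence ratio B-score at most minus 3 library SDs, with starting brightness B-score within 2 library SDs, cut at about -5.5 in these data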
# Kir21 conf inh: confirmation of mouse Kir2.1 potassium channel inhibitors; Kir2.1-expressing cells, FluxOR thallium flux fluorescence; stronger effect = lower value; Tl flux remaining, % of negative control (stronger effect = lower value), % at 10 µM; shares compounds with KCNQ2 enhance; 2,300 compounds, 41% hits;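 active means Primary-screen hit whose thallium flux fell at least 3 control SD below untreated wells in both duplicates, with normal baseline fluorescence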;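 further: 0% = blank wells without stimulus and 100% = stimulated no-compound controls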
# Target sequence (P35561 whole entry, looked up): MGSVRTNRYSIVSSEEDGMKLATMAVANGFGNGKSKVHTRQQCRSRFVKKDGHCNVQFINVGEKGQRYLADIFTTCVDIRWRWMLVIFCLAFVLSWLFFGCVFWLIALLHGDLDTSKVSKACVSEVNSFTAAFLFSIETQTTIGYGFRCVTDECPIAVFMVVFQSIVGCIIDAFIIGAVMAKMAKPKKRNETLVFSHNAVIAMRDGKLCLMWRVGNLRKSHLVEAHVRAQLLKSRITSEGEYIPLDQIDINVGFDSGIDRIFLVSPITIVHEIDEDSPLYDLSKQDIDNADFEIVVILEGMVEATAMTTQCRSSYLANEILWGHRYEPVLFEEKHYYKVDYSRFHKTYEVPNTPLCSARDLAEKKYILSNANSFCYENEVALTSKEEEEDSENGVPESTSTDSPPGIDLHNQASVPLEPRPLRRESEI
# HEK293 Tl flux: counter-screen for Kir2.1 inhibitors: effect in parental HEK293 cells; shares compounds with KCNQ2 enhance; FluxOR thallium flux fluorescence; 0% = unstimulated blank wells; FluxOR signal as % of negative control (100 = no effect), % at 10 µM; 2,300 compounds, 19% hits;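 active means dye signal at least 3 control SD above or below untreated wells in both duplicates, raw fluorescence within 3, either direction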;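 further: percent is based on the flux ratio of peak minus minimum fluorescence over baseline F0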
# CHO-K1 Tl ctr: counter-screen for KCNQ2 potentiators: effect in parental CHO-K1 cells. shares compounds with KCNQ2 enhance. FluxOR thallium flux fluorescence; zero = vehicle mean+3SD, 100% = vehicle-minus-blank window. activity increase over 3SD of controls, % at 10 µM. 1,200 compounds, 43% hits;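 active means signal rise of at least 3 SD above the untreated control mean, in both duplicate wells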;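 further: counter screen of KCNQ2 potentiator hits so any rise reflects channel-independent effects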
# KCNQ1 sel pot: human KCNQ1 counter-target activity of KCNQ2 potentiators | 1,200 compounds, 28% hits | shares compounds with KCNQ2 enhance | activation over 3SD threshold, % at 10 µM | CHO KCNQ1 stable, FluxOR thallium flux fluorescence; beyond 3SD, as % of vehicle-control signal;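 active means fluorescence ratio rise of at least 3 SD of vehicle wells above their mean, in both replicate wells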;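 further: 0% = vehicle mean plus 3 SD and 100% = vehicle minus unstimulated blank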
# KCNQ2 pot confirm: confirmation of rat KCNQ2 potassium channel potentiators; shares compounds with KCNQ2 enhance; CHO-KCNQ2 cells, FluxOR thallium flux fluorescence; potentiation, less the hit threshold, % at 10 µM; 1,200 compounds, 68% hits; AID 2287;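 active means fluorescence ratio rising 3 SD or more over the vehicle control mean in both replicates, plus primary screen hit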;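 further: peak minus minimum thallium fluorescence divided by baseline after K/Tl stimulus; 0% = vehicle mean plus 3 SD and 100% = vehicle minus unstimulated blank difference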
# Kir21 spec: tests whether KCNQ2 potentiators also affect mouse Kir2.1; shares compounds with KCNQ2 enhance; HEK293 Kir2.1, FluxOR thallium flux fluorescence; activity over 3SD threshold, % at 10 µM; 1,200 compounds, 2% hits;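 active means fluorescence ratio rise of at least 3 SD above the vehicle-control mean, seen in both replicates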;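 further: 0% = vehicle mean plus 3 SD and 100% = vehicle minus no-stimulus blank window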
# KCNQ2 W236L pot: rat KCNQ2 W236L mutant potentiation by KCNQ2 potentiators | shares compounds with KCNQ2 enhance | CHO KCNQ2-W236L, automated patch clamp current | current increase over 3SD of negative controls (%), stronger effect = higher value, % at 25 µM | 940 compounds, 10% hits | AID 2558;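 active means current increase at least 3 SD of the untreated controls above them in both duplicate recordings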
# * = called active by the depositor; i = inactive; · = no result shown.
SMILES,KCNQ2 enhance,KCNQ2 block,Kir21 conf inh,HEK293 Tl flux,others
COC(=O)c1cc([N+](=O)[O-])c(-n2cncn2)c([N+](=O)[O-])c1,·,i,73.0%*,i,
O=P(CCCO)(Cc1ccccc1)Cc1ccccc1,·,i,·,·,
N#Cc1nc(COc2ccc(F)cc2)oc1N1CCCC1,·,i,·,·,
C/C=C(\C)C(=O)OC1c2c(ccc3ccc(=O)oc23)OC(C)(C)C1OC(C)=O (configuration not stated),1.29,i,·,·,
Cc1nn(C)c(C(=O)NC(=S)Nc2ccc([N+](=O)[O-])cc2)c1Cl,8.44*,i,i,132.5%*,CHO-K1 Tl ctr=-19.3;KCNQ1 sel pot=-9.4;KCNQ2 pot confirm=0.7*;Kir21 spec=-28.2;KCNQ2 W236L pot=i
CC(C(=O)Nc1ccc(N(C)C)cc1)N1C(=O)c2ccccc2S1(=O)=O (configuration not stated),·,i,·,·,
CC(C)C[C@H](NC(=O)N1CCn2c1nc1ccccc12)C(=O)NCCc1ccccc1,·,i,·,·,
O=C(Oc1ccc(C(=S)N2CCOCC2)cc1Cl)c1ccccc1F,·,i,69.0%*,i,
CCc1ccccc1NC(=S)N(Cc1ccc(OC)cc1)CC1CCC(C(=O)O)CC1 (configuration not stated),·,i,·,·,
COc1ccc(OC)c(C(=O)CSc2nnc(-c3cccs3)n2C)c1,0.04,i,·,·,
Cc1ncc([N+](=O)[O-])n1CC(=O)Nc1ccc(Br)cc1,1.13,i,·,·,
Cc1cc(C)c(NC(=O)c2ccccc2CCc2ccccc2)c(C)c1,·,i,·,·,
O=C(CSC1=NS(=O)(=O)c2ccccc2N1)Nc1nccs1,·,i,·,·,
CC(C)(C)c1ccc(NC(=O)COC(=O)C2(C)CC2(Cl)Cl)cc1 (configuration not stated),·,i,·,·,
COCCn1c(SCC(=O)Nc2nc(C)c(Cl)cc2Cl)nc2ccccc21,0.7,i,62.5%*,i,
COC(=O)C1(O)CC(CC(C)C)=NN1C(=O)c1ccccc1 (configuration not stated),8.84*,i,i,i,CHO-K1 Tl ctr=8.6*;KCNQ1 sel pot=-10.2;KCNQ2 pot confirm=23.0*;Kir21 spec=-42.0;KCNQ2 W236L pot=i
O=C1ON=C(c2ccccc2)/C1=C/c1ccc(O)c(O)c1,6.82*,i,70.5%*,i,CHO-K1 Tl ctr=-3.8;KCNQ1 sel pot=-5.6;KCNQ2 pot confirm=-1.3;Kir21 spec=-70.9;KCNQ2 W236L pot=i
C=CCn1c(SCC(=O)NCCO)nc2sc(C)c(C)c2c1=O,·,i,·,·,
Cc1cc(Cl)c(OCCCNC2CCCC2)c(Br)c1,2.86,i,·,·,
Cc1nn(-c2ccc(Cl)cc2)c2sc(C(=O)c3c(N)n(C)c(=O)n(C)c3=O)cc12,0.12,i,i,i,
COCCCNCCCCOc1c(Cl)cc(C)cc1Br,·,i,43.5%*,i,
OC(CNCCc1ccc(Cl)cc1)COc1cc(Cl)ccc1Cl (configuration not stated),·,i,24.0%*,121.5%*,
CCN1C(=O)/C(=C2\SC(=S)N(NC(=O)c3cccnc3)C2=O)c2ccccc21,·,i,·,·,
COc1ccccc1-c1cc(C(=O)N2CCc3ccccc3C2)c2ccccc2n1,·,i,·,·,
CNC(=O)c1nnsc1S(=O)c1ccc(Cl)cc1 (configuration not stated),·,i,65.5%*,65.0%*,
CCOC(=O)C1(CC2CCCCO2)CCN(Cc2cc3ccccc3[nH]2)CC1 (configuration not stated),8.45*,i,·,·,CHO-K1 Tl ctr=-28.8;KCNQ1 sel pot=-9.8;KCNQ2 pot confirm=-23.9;Kir21 spec=-59.6
CCOC(=O)C1CCN(C(=O)Cn2nc(CC)n3cccc3c2=O)CC1,·,i,·,·,
CC(C)CC(NC(N)=O)C(=O)NCCc1ccc(Cl)cc1 (configuration not stated),·,i,·,·,
COC(=O)/C=C/c1ccc2c(c1)OCO2,1.84,i,·,·,

# Assay outcomes (PubChem)
